Source: PubChem BioAssay (NCATS)
“And” between values parts separate entries of the source, which are not always exact repeats. Identical values can stand only once. Inconclusive results are not listed. The source made the active and inactive calls. Unless noted, calls come from the whole dose curve; as a rule, active = well fitted curve in the direction sought with a large enough effect; inconclusive = small, poorly fitted or top-dose-only effect, or another doubt; inactive = no such curve, though single readings can be large; an effect the other way counts as inactive or inconclusive.

Experiments:
[1] = Cell Viability - N2a (AID 540); conditions: N2a mouse neuroblastoma cell viability; activity change, negative = cytotoxicity: at 92.2 µM (top of the series);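 note: plate controls were DMSO alone for no effect and tamoxifen control for full effect; nearly all actives have a fitted effect of over 45% in size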
Outline: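 Mouse neuroblastoma N2a cells, 1500/well, exposed to compounds 40 h at 37 °C in complete medium. Viability measured as cellular ATP by CellTiter-Glo luminescence; AC50 from Hill fits of concentration-response.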

[2] = Cell Viability - Renal Proximal Tubule (AID 545); conditions: renal proximal tubule cells viability, primary cells of rat origin; at 91.7 µM (top of the series); note: nearly all actives have a fitted effect of over 40% in size
Outline: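 Luminescent ATP signal (CellTiter-Glo) served as the viability read-out after 40 hr compound exposure of freshly isolated rat proximal tubule cells at 37 °C. Concentration-dependent ATP loss was fitted with the Hill equation to give AC50.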

[3] = Cellular Toxicity (caspase-3) Jurkat (AID 655); conditions: Jurkat caspase-3 activation, luminescence, DMSO = 0%, tamoxifen = 100%; at 92.2 µM (top of the series);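 note: cells exposed to compound for 16 h at 37 °C before reading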
Outline: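 5000 Jurkat cells/well; compound 16 hr, 37 °C; Caspase-Glo 3/7 added, 20 min RT; luminescence read. Norm: DMSO = 0%, tamoxifen 100 uM = 100%. AC50, Hill model.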

[4] = MultiTox-Fluor Cytotoxicity Assay - LYMP1-002 - Live Cells (AID 955);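 note: cells exposed to compound for 16 hours; % is set by controls: 0 for no effect and ±100 for the full control effect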
Outline: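 Human lymphoblastoid LYMP1-002 cells, 2500/well, treated 16 h at 37 C in complete medium. Live-cell protease activity via GF-AFC fluorescence (Ex/Em 405/510) after 60 min reagent incubation; AC50 from Hill fits.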

[5] = MultiTox-Fluor Cytotoxicity Assay - LYMP1-003 - Dead Cells (AID 961);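 note: cells exposed to compound for 16 h at 37 °C; nearly all actives have a fitted effect of over 70% in size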
Outline: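 LYMP1-003 lymphoblastoid, 2500 cells/well, 5 hr settle then 16 hr cpd at 37 C; MultiTox-Fluor reagent 60 min RT; Ex/Em 485/520 dead-cell signal; norm. DMSO = 0%, 15 uM tetraoctylammonium bromide = 100%; Hill AC50.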

[6] = Cell Viability - LYMP1-003 - Assay at 24 hr (AID 963);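 note: plate controls were DMSO only for no effect and tetraoctylammonium bromide positive control for full effect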
Outline: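 Human lymphoblastoid LYMP1-003 cells, 2500/well, treated 24 h at 37 C in complete medium. Viability read as intracellular ATP by CellTiter-Glo luminescence after 30 min at room temperature; AC50 from Hill-equation fits of qHTS concentration-response.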

[7] = Cell Viability - LYMP2-003 (AID 965);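 note: cells exposed to compounds for 24 h before reading; 0% = DMSO only and full effect = 92 µM tetraoctylammonium bromide; nearly all actives have a fitted effect of over 50% in size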
Outline: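 Seed 2500 lymphoblastoid cells/well; incubate 5 hr, 37 C; add compounds; incubate 24 hr, 37 C; add CellTiter-Glo, 30 min RT; read luminescence. AC50 from Hill fit.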

[8] = Cell Viability - LYMP2-009 (AID 968);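 note: 0% = DMSO alone and the full-kill end = tetraoctylammonium bromide at 92 µM; nearly all actives have a fitted effect of over 55% in size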
[9] = Cell Viability - LYMP2-015 (AID 971);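 note: 0% = DMSO only and full effect = 92 µM tetraoctylammonium bromide; nearly all actives have a fitted effect of over 55% in size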
Outline: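 LYMP2-015 human lymphoblastoid cells (2500/well) in complete medium, compound-treated 24 h at 37 C; viability read as cellular ATP by CellTiter-Glo luminescence after 30 min at room temperature. AC50 from Hill-equation fits of qHTS concentration-response data.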

[10] = Cell Viability - LYMP2-019 (AID 973);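 note: 0% = DMSO alone and full effect = 92 µM tetraoctylammonium bromide; nearly all actives have a fitted effect of over 55% in size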
Outline: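 Human lymphoblastoid LYMP2-019 cells (2500/well) preincubated 5 h at 37 C, then treated 24 h at 37 C in complete medium. Viability by CellTiter-Glo ATP luminescence after 30 min at room temperature; AC50 from Hill fits.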

[11] = Cell Viability - LYMP2-021 (AID 974);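 note: compound exposure lasts 24 hours at 37 °C; % is set by controls: 0 for no effect and ±100 for the full control effect; nearly all actives have a fitted effect of over 55% in size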
Outline: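 Human lymphoblastoid LYMP2-021 cells, 2500/well in complete medium, treated 24 hours at 37 C. Intracellular ATP by CellTiter-Glo luminescence (30 min, RT); AC50 from Hill fits of concentration-response.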

[12] = Cell Viability - LYMP2-025 (AID 976);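 note: plate controls were DMSO only for no effect and tetraoctylammonium bromide control for full effect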
Outline: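 Human lymphoblastoid LYMP2-025 cells, 2500/well, exposed 24 h at 37 C in complete medium in 1536-well qHTS. Viability as cellular ATP by CellTiter-Glo luminescence; AC50 from Hill fits of concentration-response data.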

[13] = Cell Viability - LYMP2-002 (AID 977);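 note: plate controls were DMSO only for no effect and 92 µM tetraoctylammonium bromide for full effect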
Outline: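 Luminescent ATP readout (CellTiter-Glo, 30 min room temperature) after 24 h compound exposure at 37 C of a human lymphoblastoid line, 2500 cells/well. AC50 values derived by standard Hill fitting of qHTS concentration-response data.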

[14] = Cell Viability - LYMP2-006 (AID 978);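 note: cells exposed to compound for 24 hours; % is set by controls: 0 for no effect and ±100 for the full control effect; nearly all actives have a fitted effect of over 60% in size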
Outline: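 Cells are seeded at 2500 per well and rested 5 hr at 37 C. Compounds are added across a concentration series for 24 hr at 37 C, after which ATP is quantified by luciferase luminescence.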

[15] = Cell Viability - LYMP2-008 (AID 980); note: % is set by controls: 0 for no effect and ±100 for the full control effect; nearly all actives have a fitted effect of over 60% in size
Outline: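 LYMP2-008 lymphoblastoid cells (2500/well) plated 5 h, then treated 24 h at 37 C in complete medium. Viability read as intracellular ATP by CellTiter-Glo luminescence after 30 min at room temperature; AC50 from Hill fits.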

[16] = Cell Viability - LYMP2-016 (AID 984)
Outline: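 Cells were seeded at 2500 per well and rested 5 hr before a 24 hr compound exposure at 37 C. Viability was then gauged as cellular ATP by luciferase luminescence, with AC50 values fitted to the Hill equation.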

[17] = Cell Viability - LYMP1-002 - Assay at 40 hr (AID 994);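 note: 0% = DMSO only and full inhibition = 92 µM tetraoctylammonium bromide; nearly all actives have a fitted effect of over 60% in size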
Outline: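 LYMP1-002 human lymphoblastoid cells (2500/well, complete medium) were treated with compounds for 40 hr at 37 C. Intracellular ATP was measured by CellTiter-Glo luminescence, and AC50 values came from Hill-equation fits of concentration-response data; tetraoctylammonium bromide was the positive control.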

[18] = molecular target: Thyroid hormone receptor beta (Homo sapiens) (UniProt P10828); assay: qHTS assay for small molecule agonists of thyroid hormone receptor beta signaling (AID 588545; calls by dose curve)
Outline: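 In this cell-based screen, titrated compounds act on HEK 293 cells held in medium with 2% charcoal/dextran FBS, NEAA and pyruvate for 18 hrs at 37 C. Responses are expressed relative to T3 (10 nM) as 100% and basal DMSO as 0%.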

[19] = molecular target: Voltage-gated inwardly rectifying potassium channel KCNH2 (Homo sapiens) (UniProt Q12809); assay: qHTS Assay for Small Molecule Inhibitors of the Human hERG Channel Activity (AID 588834);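 note: top concentration of the series differs between compounds; % is set by controls: 0 for no effect and ±100 for the full control effect; lower thallium flux fluorescence means stronger hERG block; nearly all actives have a fitted effect of over 50% in size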
Outline: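 hERG-BacMam U2OS, 2000 cells/well; 0.7X FluxOR loading 1 hr RT dark; cpd ~10 min 37 °C; stim buffer; FDSS fluorescence 2 min @ 1 s; AC50 Hill fit.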

[20] = qHTS assay for small molecule agonists of the antioxidant response element (ARE) signaling pathway measured by Nrf2-dependant transcriptional activity (AID 720636; active = well fitted curve in the direction sought with a large enough effect in the repeat runs; an effect the other way counts as inactive or inconclusive;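 note: HepG2 cells with an ARE-driven luciferase reporter; % of control where 0% means no effect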)
Outline: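 Attachment 6 hr at 37 C, then compound versus DMSO vehicle for 16 hr in ARE-luc HepG2 cells (1% dialyzed FBS); luminescence recorded 30 min after ONE-Glo addition at room temperature.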

Chain of Thyroid hormone receptor beta (Homo sapiens) (P10828 whole entry, looked up): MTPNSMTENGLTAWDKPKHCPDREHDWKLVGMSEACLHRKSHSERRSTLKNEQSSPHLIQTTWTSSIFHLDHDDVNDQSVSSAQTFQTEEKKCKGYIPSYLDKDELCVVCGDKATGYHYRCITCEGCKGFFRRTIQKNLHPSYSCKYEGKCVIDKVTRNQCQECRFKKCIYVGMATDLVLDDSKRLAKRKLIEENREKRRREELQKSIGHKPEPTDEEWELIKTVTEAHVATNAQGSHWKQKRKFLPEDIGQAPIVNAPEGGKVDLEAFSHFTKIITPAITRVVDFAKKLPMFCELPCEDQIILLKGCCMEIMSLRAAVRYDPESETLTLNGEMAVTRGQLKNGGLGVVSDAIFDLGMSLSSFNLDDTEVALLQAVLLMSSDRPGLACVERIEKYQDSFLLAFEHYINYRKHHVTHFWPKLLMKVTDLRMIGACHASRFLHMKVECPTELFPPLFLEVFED
Chain of Voltage-gated inwardly rectifying potassium channel KCNH2 (Homo sapiens) (Q12809 whole entry, looked up): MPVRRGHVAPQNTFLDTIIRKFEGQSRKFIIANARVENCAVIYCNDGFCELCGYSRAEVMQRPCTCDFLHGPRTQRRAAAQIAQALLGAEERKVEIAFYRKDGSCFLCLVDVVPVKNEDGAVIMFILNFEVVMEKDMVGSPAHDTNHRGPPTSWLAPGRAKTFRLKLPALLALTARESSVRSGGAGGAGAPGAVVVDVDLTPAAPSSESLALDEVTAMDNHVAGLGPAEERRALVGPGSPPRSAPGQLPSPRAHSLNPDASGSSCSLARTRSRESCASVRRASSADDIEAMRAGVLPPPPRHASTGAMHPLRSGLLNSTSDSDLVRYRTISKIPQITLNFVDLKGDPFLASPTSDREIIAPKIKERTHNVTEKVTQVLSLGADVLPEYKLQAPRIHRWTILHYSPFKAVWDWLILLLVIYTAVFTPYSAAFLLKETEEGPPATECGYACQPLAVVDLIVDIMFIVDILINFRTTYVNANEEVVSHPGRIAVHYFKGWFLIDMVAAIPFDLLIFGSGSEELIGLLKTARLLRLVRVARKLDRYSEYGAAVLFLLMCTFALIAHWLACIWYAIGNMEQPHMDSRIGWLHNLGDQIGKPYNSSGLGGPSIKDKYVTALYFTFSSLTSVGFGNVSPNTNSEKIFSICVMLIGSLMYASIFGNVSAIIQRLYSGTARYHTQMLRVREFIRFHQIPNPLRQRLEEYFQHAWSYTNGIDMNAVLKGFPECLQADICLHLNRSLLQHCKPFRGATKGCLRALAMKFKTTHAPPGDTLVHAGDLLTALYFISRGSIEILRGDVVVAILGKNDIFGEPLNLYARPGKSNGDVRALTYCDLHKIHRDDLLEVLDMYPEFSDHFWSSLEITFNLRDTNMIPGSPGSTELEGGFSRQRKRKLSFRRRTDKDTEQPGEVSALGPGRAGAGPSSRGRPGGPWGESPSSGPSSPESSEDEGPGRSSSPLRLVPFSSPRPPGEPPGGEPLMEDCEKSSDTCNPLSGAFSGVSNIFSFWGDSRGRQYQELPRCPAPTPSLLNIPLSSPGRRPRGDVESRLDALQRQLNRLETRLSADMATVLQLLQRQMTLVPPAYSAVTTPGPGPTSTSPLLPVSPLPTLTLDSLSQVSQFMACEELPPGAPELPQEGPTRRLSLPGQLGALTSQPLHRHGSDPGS

C/C=C\c1ccc(OC)cc1
inactive: activity change, negative = cytotoxicity [1] -0.381% | activity change, negative = cytotoxicity [2] -7.43% | caspase-3 activation [3] -0.717% | Potency [4] | Potency [5] | Potency [6] | Potency [7] | Potency [8] | Potency [9] | Potency [10] | Potency [11] | Potency [12] | Potency [13] | Potency [14] | Potency [15] | Potency [16] | Potency [17] | outcome [18] | Potency [19] | Potency [20]

c1ccccc1
inactive: activity change, negative = cytotoxicity [1] -0.296% and -3.09% | activity change, negative = cytotoxicity [2] 3.93% and -11% | caspase-3 activation [3] 0.593% and 0.461% | Potency [4] | Potency [5] | Potency [6] | Potency [7] | Potency [8] | Potency [9] | Potency [10] | Potency [11] | Potency [12] | Potency [13] | Potency [14] | Potency [15] | Potency [16] | Potency [17] | outcome [18] | Potency [20]

C1OCOCO1
inactive: activity change, negative = cytotoxicity [1] -19.8% | activity change, negative = cytotoxicity [2] -10.6% | caspase-3 activation [3] 2.97% | Potency [4] | Potency [5] | Potency [6] | Potency [7] | Potency [8] | Potency [9] | Potency [10] | Potency [11] | Potency [12] | Potency [13] | Potency [14] | Potency [15] | Potency [16] | Potency [17] | outcome [18] | Potency [19] | Potency [20]

CC(C)=CCCC(C)CCO (stereo not drawn)
inactive: activity change, negative = cytotoxicity [1] -9.36% | activity change, negative = cytotoxicity [2] -2.53% | caspase-3 activation [3] 2.37% | Potency [4] | Potency [5] | Potency [6] | Potency [7] | Potency [8] | Potency [9] | Potency [10] | Potency [11] | Potency [12] | Potency [13] | Potency [14] | Potency [15] | Potency [16] | Potency [17] | outcome [18] | Potency [19] | Potency [20]

CN(C)CCCCCCN(C)C
inactive: activity change, negative = cytotoxicity [1] 1.64% | activity change, negative = cytotoxicity [2] -0.404% | caspase-3 activation [3] -2.92% | Potency [4] | Potency [5] | Potency [6] | Potency [7] | Potency [8] | Potency [9] | Potency [10] | Potency [11] | Potency [12] | Potency [13] | Potency [14] | Potency [15] | Potency [16] | Potency [17] | outcome [18] | Potency [20]

CC1=CC(C)(C)Nc2ccccc21
inactive: activity change, negative = cytotoxicity [1] -24% and 1.94% | activity change, negative = cytotoxicity [2] -6.6% and -0.974% | caspase-3 activation [3] -0.184% and 0.591% | Potency [4] | Potency [5] | Potency [6] | Potency [7] | Potency [8] | Potency [9] | Potency [10] | Potency [11] | Potency [12] | Potency [13] | Potency [14] | Potency [15] | Potency [16] | Potency [17] | outcome [18] | Potency [19] | Potency [20]

O=C(O)c1ccc(O)cc1O
inactive: activity change, negative = cytotoxicity [1] 7.6% and 11% | activity change, negative = cytotoxicity [2] -3.65% and 5.93% | caspase-3 activation [3] -0.639% and 0.659% | Potency [4] | Potency [5] | Potency [6] | Potency [7] | Potency [8] | Potency [9] | Potency [10] | Potency [11] | Potency [12] | Potency [13] | Potency [14] | Potency [15] | Potency [16] | Potency [17] | outcome [18] | Potency [19] | Potency [20]

COC(=O)c1ccc(C)cc1
inactive: activity change, negative = cytotoxicity [1] -14.4% | activity change, negative = cytotoxicity [2] -5.83% | caspase-3 activation [3] 0.483% | Potency [4] | Potency [5] | Potency [6] | Potency [7] | Potency [8] | Potency [9] | Potency [10] | Potency [11] | Potency [12] | Potency [13] | Potency [14] | Potency [15] | Potency [16] | Potency [17] | outcome [18] | Potency [19] | Potency [20]

CC(=O)OC/C=C(\C)CCC=C(C)C
inactive: activity change, negative = cytotoxicity [1] -0.528% | activity change, negative = cytotoxicity [2] 3.05% | caspase-3 activation [3] 1.05% | Potency [4] | Potency [5] | Potency [6] | Potency [7] | Potency [8] | Potency [9] | Potency [10] | Potency [11] | Potency [12] | Potency [13] | Potency [14] | Potency [15] | Potency [16] | Potency [17] | outcome [18] | Potency [19] | Potency [20]

Cc1c(N=C=O)cccc1N=C=O
inactive: activity change, negative = cytotoxicity [1] -2.52% | activity change, negative = cytotoxicity [2] 6.1% | caspase-3 activation [3] -0.0166% | Potency [4] | Potency [5] | Potency [6] | Potency [7] | Potency [8] | Potency [9] | Potency [10] | Potency [11] | Potency [12] | Potency [13] | Potency [14] | Potency [15] | Potency [16] | Potency [17] | outcome [18] | Potency [19] | Potency [20]

CCCCCCCCO
inactive: activity change, negative = cytotoxicity [1] -10.6% | activity change, negative = cytotoxicity [2] -1.75% | caspase-3 activation [3] -0.397% | Potency [4] | Potency [5] | Potency [6] | Potency [7] | Potency [8] | Potency [9] | Potency [10] | Potency [11] | Potency [12] | Potency [13] | Potency [14] | Potency [15] | Potency [16] | Potency [17] | outcome [18] | Potency [19] | Potency [20]
